# Experimental data published in the supplement of paper PMC9135407.
# Where “and” joins values, the source holds several entries; their conditions need not be identical. Identical values can stand only once. Counter-ions that a name gives are not always drawn. Out of some 5,800 compounds screened, about 620 (11%) showed activity. For the sample, actives were picked, then their nearest neighbours and some compounds at random. A number with no mark means an inactive call.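 The calls were made as follows: active = score above a cut-off or among the top three wells of a plate; in these data no inactive exceeds 0.85.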
# System: primary human hepatic stellate cells (donor 1)
# Assay: scaled lipid accumulation score (0 = DMSO-like, 1 = nortriptyline-like); higher = stronger HSC inactivation (lipid re-accumulation), active = hit call of the paper
# Conditions: 48 h
# [1] = library stock concentration: 1 mM
# [2] = library stock concentration: 10 mM
# [3] = library stock concentration: 3.33 mM
# [4] = library stock concentration: 80 uM
# [5] = library stock concentration: 400 uM
# [6] = library stock concentration: 2 mM
compound,measurement,setting,value
CCCCCCCCCCCCCCCC(=O)N[C@H](CN1CCOCC1)[C@H](O)c1ccccc1 (racemic),scaled lipid accumulation score,[1],≤ -0.021
CCCCC[C@H](O)/C=C/[C@H]1[C@H](O)CC(=O)[C@@H]1CCCCCCCO [Prostaglandin E1 Alcohol],scaled lipid accumulation score,[1],0.129
O=C1C(c2ccccc2)N(c2ccc(Br)cc2)C(=O)N1c1ccc(Br)cc1 (centres undefined),scaled lipid accumulation score,[1],≤ 0
CC[C@H](C)C(=O)O[C@H]1C[C@H](O)C=C2C=C[C@H](C)[C@H](CC[C@@H]3C[C@@H](O)CC(=O)O3)[C@H]21 [Pravastatin lactone],scaled lipid accumulation score,library stock concentration: 4.9 mM,≤ 0
CCNC(=O)N1CCN(CCCC(c2ccc(F)cc2)c2ccc(F)cc2)CC1 [Amperozide hydrochloride],scaled lipid accumulation score,[2],0.661
O=C1NCN(c2ccccc2)C12CCN(CCCC(c1ccc(F)cc1)c1ccc(F)cc1)CC2 [Fluspirilene],scaled lipid accumulation score,[2],1.02 (active)
O=C1NCN(c2ccccc2)C12CCN(CCCC(c1ccc(F)cc1)c1ccc(F)cc1)CC2 [Fluspirilen],scaled lipid accumulation score,,≤ 0
O=C(Nc1ccc(C(F)(F)F)cn1)N1CCN(c2ncccc2C(F)(F)F)CC1,scaled lipid accumulation score,[2],0.012
CCCC[C@@H](C)/C=C(C)/C=C(\C)C(=O)NC1=C[C@@](O)(/C=C/C=C/C=C/C(=O)NC2=C(O)CCC2=O)[C@@H]2O[C@@H]2C1=O [Manumycin A],scaled lipid accumulation score,library stock concentration: 9.1 mM,0.793
"COc1cc2ncnc(Nc3ccc(F)c(Cl)c3)c2cc1OCCCN1CCOCC1 [Gefitinib (ZD1839, Iressa) (10 mM)]",scaled lipid accumulation score,[2],0.94 (active)
C=CC(=O)Nc1ccc2ncnc(Nc3cccc(Br)c3)c2c1,scaled lipid accumulation score,[3],0.014
same,scaled lipid accumulation score,[2],0.802
COc1cc2ncnc(Nc3ccc(F)c(Cl)c3)c2cc1OCCCN1CCOCC1,scaled lipid accumulation score,[4],≤ -0.003
same,scaled lipid accumulation score,[5],≤ -0.009
same,scaled lipid accumulation score,[6],0.19
same,scaled lipid accumulation score,[2],0.65
C=CC(=O)Nc1cc2c(Nc3ccc(F)c(Cl)c3)ncnc2cc1OCCCN1CCOCC1 [listing 1 of 2 here],scaled lipid accumulation score,[4],0.045
same,scaled lipid accumulation score,[5],≤ -0.009 and ≤ -0.005
same,scaled lipid accumulation score,[6],0.07 and ≤ -0.005
same,scaled lipid accumulation score,[2],0.314
COc1cc2ncnc(Nc3ccc(F)c(Cl)c3)c2cc1OCCCN1CCOCC1 [Gefitinib],scaled lipid accumulation score,library stock concentration: 4.5 mM,0.19
C=CC(=O)Nc1cc2c(Nc3ccc(F)c(Cl)c3)ncnc2cc1OCCCN1CCOCC1 [listing 2 of 2 here],scaled lipid accumulation score,[2],0.983 (active)
COc1cc2ncnc(Nc3ccc(F)c(Cl)c3)c2cc1OCCCN1CCOCC1 [Gefitinib (ZD1839)] [listing 1 of 2 here],scaled lipid accumulation score,[2],1.05 (active)
"COc1cc2ncnc(Nc3ccc(F)c(Cl)c3)c2cc1OCCCN1CCOCC1 [Gefitinib (ZD1839, Iressa) (0.4 mM)]",scaled lipid accumulation score,[5],0.081
"COc1cc2ncnc(Nc3ccc(F)c(Cl)c3)c2cc1OCCCN1CCOCC1 [Gefitinib (ZD1839, Iressa) (2 mM)]",scaled lipid accumulation score,[6],0.864 (active)
C=CC(=O)Nc1cc2c(Nc3ccc(F)c(Cl)c3)ncnc2cc1C#CC(C)(C)N1CCN(C)CC1,scaled lipid accumulation score,[5],0.879 (active)
COc1cc2ncnc(Nc3ccc(F)c(Cl)c3)c2cc1OCCCN1CCOCC1 [Gefitinib (ZD1839)] [listing 2 of 2 here],scaled lipid accumulation score,[3],0.43
CC(=O)OCC(=O)[C@@]1(O)[C@H](OC(C)=O)C[C@H]2[C@@H]3CCC4=CC(=O)C=C[C@]4(C)[C@@]3(F)[C@@H](O)C[C@@]21C [Triamcinolone diacetate],scaled lipid accumulation score,[2],≤ 0
COc1ncc(-c2ccc3nccc(-c4ccnnc4)c3c2)cc1NS(=O)(=O)c1ccc(F)cc1F,scaled lipid accumulation score,[4],≤ -0.009
same,scaled lipid accumulation score,[5],≤ -0.009
same,scaled lipid accumulation score,[6],≤ -0.009
same,scaled lipid accumulation score,[3],0.066
same,scaled lipid accumulation score,[2],0.479 and 0.24
O=C(Nc1ccccc1)C12CC1C(=NO)c1ccccc1O2 (centres undefined),scaled lipid accumulation score,[2],≤ -0.006
Clc1cccc(Nc2nnc(-c3ccccc3)c3ccccc23)c1,scaled lipid accumulation score,[2],0.162
same,scaled lipid accumulation score,library stock concentration: 15.1 mM,0.258
CCCCCCCCCC(=O)N[C@H](CN1CCOCC1)[C@H](O)c1ccccc1 (racemic) [DL-threo-PDMP (hydrochloride)],scaled lipid accumulation score,[1],0.001
CCCn1c(=O)c(C)cn2nc(N)nc12,scaled lipid accumulation score,[2],≤ 0 and 0.03
C=C1CC[C@@H]2[C@](C)(CO)[C@H](O)CC[C@@]2(C)[C@@H]1C/C=C1/C(=O)OC[C@H]1O [Andrographolide],scaled lipid accumulation score,[3],0.094
same,scaled lipid accumulation score,[2],0.785
C[C@@H]1C[C@H]2[C@@H]3C[C@H](F)C4=CC(=O)C(Cl)=C[C@]4(C)[C@@]3(F)[C@@H](O)C[C@]2(C)[C@@]1(O)C(=O)CO,scaled lipid accumulation score,[2],≤ 0
CC1(C)S[C@@H]2[C@H](NC(=O)[C@H](N)c3ccc(O)cc3)C(=O)N2[C@H]1C(=O)O,scaled lipid accumulation score,[2],0.145
CC1(C)S[C@@H]2[C@H](NC(=O)[C@H](N)c3ccc(O)cc3)C(=O)N2[C@H]1C(=O)O [Amoxicillin],scaled lipid accumulation score,,0.056
same,scaled lipid accumulation score,[3],≤ 0
same,scaled lipid accumulation score,[2],0.044 and ≤ 0
CC1(C)S[C@@H]2[C@H](NC(=O)[C@H](N)c3ccc(O)cc3)C(=O)N2[C@H]1C(=O)O [Amoxicillin Sodium],scaled lipid accumulation score,[3],≤ 0
same,scaled lipid accumulation score,[2],≤ 0
O=C(CCC/C=C\C[C@@H]1C(/C=C/[C@@H](O)COc2cccc(C(F)(F)F)c2)[C@H](O)C[C@@H]1O)NC(CO)CO (some centres undefined) [Fluprostenol serinol amide],scaled lipid accumulation score,[1],≤ 0
"c1ccc(C2CN3CCSC3=N2)cc1 (single isomer, unassigned; (-)) [(-)-Tetramisole hydrochloride]",scaled lipid accumulation score,[2],≤ -0.055
CCCCC(C)(O)C/C=C/[C@H]1[C@H](O)CC(=O)[C@@H]1CCCCCCC(=O)OC (some centres undefined) [Misoprostol],scaled lipid accumulation score,[1],≤ 0
same,scaled lipid accumulation score,library stock concentration: 5.2 mM,≤ 0
CCCCC[C@H](O)/C=C/[C@@H]1[C@@H](CCCCCCC(=O)O)[C@H](O)C[C@@H]1O [11.beta.-Prostaglandin F1.beta.],scaled lipid accumulation score,[1],≤ 0
COc1cc2ncnc(Nc3ccc(F)c(Cl)c3)c2cc1OCCCN1CCOCC1 [Iressa],scaled lipid accumulation score,[2],0.9 (active)
CC(C)[C@H](O)C(=O)O [(S)-(+)-2-hydroxy-3-Methylbutyric Acid],scaled lipid accumulation score,[1],≤ 0
Cc1cc(C)c(/C=C2\C(=O)Nc3ccccc32)[nH]1 [Semaxanib (SU5416)],scaled lipid accumulation score,[3],≤ 0
same,scaled lipid accumulation score,[2],0.145
Cc1cc(C)c(/C=C2\C(=O)Nc3ccccc32)[nH]1,scaled lipid accumulation score,[1],≤ 0
same,scaled lipid accumulation score,[2],≤ 0 and 0.011
Cc1cc(C)c(/C=C2\C(=O)Nc3ccccc32)[nH]1 [VEGF Receptor 2 Kinase Inhibitor III],scaled lipid accumulation score,[3],≤ 0
CN(C)c1ccc(/C=C2/C(=O)Nc3ccccc32)cc1,scaled lipid accumulation score,[2],≤ 0 and 0.041
same,scaled lipid accumulation score,library stock concentration: 18.9 mM,0.01
CC(C)(C)OC(=O)Nc1ccc(-c2cc(C(=O)NCCCCCCC(=O)NO)no2)cc1,scaled lipid accumulation score,[1],≤ 0
CC(=O)OCC(=O)[C@@]1(O)CC[C@H]2[C@@H]3C[C@H](C)C4=CC(=O)C=C[C@]4(C)[C@H]3[C@@H](O)C[C@@]21C,scaled lipid accumulation score,[2],≤ 0
CN1CCN(CCc2ccc(Cl)c(Cl)c2)CC1 [BD 1063 dihydrochloride],scaled lipid accumulation score,[2],0.684
Br.Br.CN(CCc1ccc(Cl)c(Cl)c1)CCN1CCCC1 [BD 1008 dihydrobromide],scaled lipid accumulation score,[2],0.882 (active)
COc1ccc(CCN(C)CCc2ccc(OC)c(OC)c2)cc1OC [YS-035 hydrochloride],scaled lipid accumulation score,[2],0.011 and 0.112
C[C@H](NCc1ccc(OCc2cccc(F)c2)cc1)C(N)=O [Safinamide Mesylate],scaled lipid accumulation score,[3],≤ 0
same,scaled lipid accumulation score,[2],≤ 0
CC(C)OC(=O)CCC/C=C/C[C@H]1C(=O)C[C@@H](O)[C@@H]1/C=C/[C@@H](O)COc1cccc(C(F)(F)F)c1 [9-keto Fluprostenol isopropyl ester],scaled lipid accumulation score,[1],≤ 0
"C=C1C[C@@H](O)[C@H](/C=C/[C@@H](O)C(C)(C)CCCC)[C@H]1C/C=C\CCCC(=O)O [9-deoxy-9-methylene-16,16-dimethyl Prostaglandin E2]",scaled lipid accumulation score,[1],≤ 0
CCOC(=O)c1cnc2ccc(-c3cncc(NS(=O)(=O)c4ccccc4)c3)cn12 [listing 1 of 2 here],scaled lipid accumulation score,[3],0.492
CCOC(=O)c1cnc2ccc(-c3cncc(NS(=O)(=O)c4ccccc4)c3)cn12 [listing 2 of 2 here],scaled lipid accumulation score,[2],0.915 (active)
CCCCC[C@H](O)/C=C/[C@H]1C(=O)C[C@H](O)[C@@H]1C/C=C\CCCC(=O)NCCO [Prostaglandin D2 Ethanolamide],scaled lipid accumulation score,[1],≤ 0
CCC(C)C1OC2(CCC1C)CC1CC(CC=C(C)C(OC3CC(OC)C(OC4CC(OC)C(O)C(C)O4)C(C)O3)C(C)C=CC=C3COC4C(O)C(C)=CC(C(=O)O1)C34O)O2 (centres undefined) [Ivermectin],scaled lipid accumulation score,[3],0.007
same,scaled lipid accumulation score,[2],0.198
CCC(=O)NC[C@H](Cc1ccc(OCCc2nc(-c3ccccc3)oc2C)cc1)N/C(C)=C\C(=O)c1ccc(C(F)(F)F)cc1,scaled lipid accumulation score,[2],≤ -0.001
NC[C@H]1CC[C@H](C(=O)Oc2ccc(CCC(=O)O)cc2)CC1,scaled lipid accumulation score,[2],≤ 0
COC(=O)N[C@@H](C)CNc1nccc(-c2cn(C(C)C)nc2-c2cc(Cl)cc(NS(C)(=O)=O)c2F)n1,scaled lipid accumulation score,[3],≤ -0.009
same,scaled lipid accumulation score,[2],0.655
CNCCCC12CCC(c3ccccc31)c1ccccc12.Cl [Maprotiline hydrochloride] [listing 1 of 2 here],scaled lipid accumulation score,library stock concentration: 6.4 mM,1.05 (active)
same,scaled lipid accumulation score,[2],0.918 (active) and 1.23 (active)
CNCCC[C@]12CC[C@H](c3ccccc31)c1ccccc12.Cl [Maprotiline hydrochloride],scaled lipid accumulation score,,0.944 (active)
CNCCCC12CCC(c3ccccc31)c1ccccc12.Cl [Maprotiline HCl],scaled lipid accumulation score,[2],1.31 (active)
CNCCCC12CCC(c3ccccc31)c1ccccc12.Cl [Maprotiline hydrochloride] [listing 2 of 2 here],scaled lipid accumulation score,[2],1.59 (active)
